# Measurements published in ChEMBL document CHEMBL3988442, “University of Dundee, Small-Polar-MMV Screening Library” (2021).
# The campaign covered roughly 48,000 compounds. About 13,000 (27%) showed an effect of 50% or more. The list shows a part of the results.
# Test system: Wolbachia pipientis
# Test: Anti-Wolbachia Cell-Based Screen
# Type: functional
# Parameters: scale not given: in the data most compounds retested in dose-response had high values
# Conditions: 5 µM
row,Structure (SMILES),Percent Effect
1,CC(C)c1nccn1C1CCCN(C(=O)c2ccc3[nH]cnc3c2)C1 (configuration not stated),-5.197%
2,CCCn1nnnc1CN(c1ccc(C)cc1)C(C)C,3.327%
3,O[C@@]1(CN2CCN(Cc3ccncc3)CC2)CCCN2CCCC[C@@H]21,17.3%
4,Cc1cnn(CC2CCCN2c2ccc(C#N)cn2)c1 (configuration not stated),16.4%
5,NCC1Cc2cccc(-c3ccc(O)c(F)c3)c2O1 (configuration not stated),16.35%
6,Cc1cnc(CN2CCN(C(C)c3nc(C)no3)CC2)cn1 (configuration not stated),31.99%
7,C1CCC(CSc2nnnn2C2CC2)OC1 (configuration not stated),-5.592%
8,CC(C)(C)c1nc(CC(=O)NC2CCN(C3CC3)C2)cs1 (configuration not stated),-2.238%
9,CCOC1COC2(CCN(Cc3ccco3)CC2)C1.O=C(O)C(F)(F)F (configuration not stated),-20.65%
10,CN(CCCOc1ccccc1)S(=O)(=O)N1CCOCC1,2.231%
11,O=C1CCC2(CCCN(C(=O)c3ncc[nH]3)C2)CN1CCc1c[nH]cn1 (configuration not stated),2.094%
12,CN(C)C1(CNC(=O)C/C=C/c2ccc(F)cc2)CCOCC1,1.504%
13,CC(=O)N(Cc1c(F)cccc1F)C1CCCC1,-1.576%
14,O=C(CCc1ccsc1)N(Cc1ccccn1)C1CC1,0.03996%
15,Cc1nc[nH]c1CN(Cc1ccccc1F)C1CC(C)(C)NC(C)(C)C1.O=C(O)CC(O)(CC(=O)O)C(=O)O,111.6%
16,CCc1nc2ccccc2c(=O)n1CC1(O)CCNCC1.Cl,113.9%

row,Structure (SMILES),Percent Effect
1,COc1c2ccc(C(=O)NCCCn3ncccc3=O)cc2nn1C,16.19%
2,Cc1nc(-c2cc(C(=O)O)co2)cs1,4.91%
3,OCC1CCCN1c1cc(NCCc2c[nH]c3ccccc23)ncn1 (configuration not stated),7.134%
4,Cc1noc(C)c1CN(C)CC1CC(C2CCCCC2)=NO1 (configuration not stated),7.193%
5,CCCNc1ncc(-c2cc(C3CC3)nc(N)c2C#N)cn1,97.87%
6,CCOCc1ccccc1NC(=O)NC1CCN(C(=O)OCC)CC1,14.37%
7,COC(=O)CNC(=O)N1CCN(c2nc3ccccc3n2C)CC1,124.8%
8,CCC(C)(CC(=O)O)NC(=O)Cc1ccccc1Br (configuration not stated),0.3012%
9,CC(C)N1CC[C@H]2[C@H](C[C@@H](Cn3cccn3)N2c2nccs2)C1.O=C(O)C(F)(F)F.O=C(O)C(F)(F)F.O=C(O)C(F)(F)F,108.8%
10,CNc1nc(CN2C[C@@H](NC(C)=O)[C@H](c3ccc(C)o3)C2)cs1,0.1699%
11,CC(C)N1[C@H](Cn2cncn2)C[C@@H]2CN(Cc3nccn3C)CC[C@@H]21.O=C(O)C(F)(F)F.O=C(O)C(F)(F)F.O=C(O)C(F)(F)F,2.762%
12,Cn1ccnc1CN1CCCN(C(=O)c2cccc(CC#N)c2)CC1,107.2%
13,CN1CCOC(C)(C(=O)Nc2nc(C(C)(C)C)cs2)C1 (configuration not stated),82.99%
14,Clc1cnccc1N1CCCC2(CCCOC2)C1 (configuration not stated),-10.01%
15,CN(Cc1cccc(C(F)(F)F)c1)Cc1nc(-c2cnccn2)no1,-14.23%
16,CCc1cnc(N2C[C@@H](NC(=O)c3cscn3)[C@H]3COC[C@H]32)nc1.O=C(O)C(F)(F)F,-6.299%
